# The supplement of paper PMC13380429
# Key:
# [1] = system: Vero E6 infected with SARS-CoV-2; experiment: morphology score (similarity to uninfected cells); higher = more like uninfected cells; conditions: 24 h
# [2] = system: Vero E6 infected with SARS-CoV-2; experiment: SARS-CoV-2 infection rate relative to infected DMSO; higher = more infection, active = 60 or less; conditions: 24 h
SMILES,morphology score [1],SARS-CoV-2 infection rate [2]
OC[C@H]1OC(O)[C@H](O)[C@@H](O)[C@@H]1O (stereo partly specified) [dextrose] (10 µM),-0.00495,110% (inactive)
c1ccc2c(c1)sc1ccccc12 [dibenzothiophene] (10 µM),0.0443,105% (inactive)
N[C@@H](CCC(=O)N[C@@H](CSN=O)C(=O)NCC(=O)O)C(=O)O [S-nitrosoglutathione] (10 µM),0.164,104% (inactive)
Oc1c(Cl)cc(Cl)c(Cl)c1Cc1c(O)c(Cl)cc(Cl)c1Cl [hexachlorophene] (10 µM),0.167,83.5% (inactive)
CCCNC(C)C(=O)Nc1ccccc1C (stereo unspecified) [prilocaine] (10 µM),-0.208,112% (inactive)
CN1C[C@@H](NS(=O)(=O)N(C)C)C[C@@H]2c3cccc4c3c(cn4C)C[C@H]21 [mesulergine] (10 µM),0.205,93.5% (inactive)
COc1cc(NS(=O)(=O)c2ccc(N)cc2)nc(OC)n1 [sulphadimethoxine] (10 µM),-0.00223,103% (inactive)
O=C1CN2Cc3c(ccc(Cl)c3Cl)N=C2N1 [anagrelide] (10 µM),0.142,112% (inactive)
O=C1NC(=O)c2c1c1c3ccccc3[nH]c1c1[nH]c3ccccc3c21 [arcyriaflavin-a] (10 µM),0.363,106% (inactive)
N=C(N)NCCSSCCNC(=N)N [guanidinoethyldisulfide-bicarbonate] (10 µM),0.0245,107% (inactive)
CCC(C)n1ncn(-c2ccc(N3CCN(c4ccc(OCC5COC(Cn6cncn6)(c6ccc(Cl)cc6Cl)O5)cc4)CC3)cc2)c1=O (stereo unspecified) [itraconazole] (10 µM),0.0302,104% (inactive)
CC(=O)OCC(=O)[C@H]1CC[C@H]2[C@@H]3CCC4=CC(=O)CC[C@]4(C)[C@H]3CC[C@]12C [deoxycorticosterone-acetate] (10 µM),-0.0375,102% (inactive)
COc1nc(C)nc(Cl)c1NC1=NCCN1 [moxonidine] (10 µM),0.0753,102% (inactive)
CN(C(=O)c1ccc(F)cc1C(F)(F)F)C1CCN(c2nnc(-c3ccnn3C)c3ccccc23)CC1 [taladegib] (10 µM),0.0832,102% (inactive)
CNC(=O)c1c(I)c(NC(C)=O)c(I)c(C(=O)O)c1I [iothalamic-acid-d3] (10 µM),0.143,104% (inactive)
Cc1csc2c(N[C@@H](C)CN3CCN(S(=O)(=O)c4ccc(Cl)c(Cl)c4)CC3)ncnc12 [LPA2-antagonist-1] (10 µM),0.142,100% (inactive)
Cn1c(=O)c2[nH]c(Br)nc2n(C)c1=O [pamabrom] (10 µM),0.0536,101% (inactive)
CN1CCC(=C2c3ccccc3CC(=O)c3sccc32)CC1 [ketotifen] (10 µM),0.144,101% (inactive)
Cn1c(=O)c2c(ncn2CC(=O)O)n(C)c1=O [acefylline] (10 µM),0.124,100% (inactive)
O=C1c2cc(Cl)ccc2OC2CCON12 (stereo unspecified) [seclazone] (10 µM),0.0763,102% (inactive)
O=C(O)CNC(=O)C1C(=O)N(C2CCCCC2)C(=O)N(C2CCCCC2)C1=O [daprodustat] (10 µM),0.206,81.5% (inactive)
NCCNCCNCCN [trientine] (10 µM),-0.00487,106% (inactive)
Cc1cn([C@H]2O[C@@H](CO)[C@H](O)[C@H]2F)c(=O)[nH]c1=O [clevudine] (10 µM),-0.0291,107% (inactive)
Cl/C(=C\n1cncn1)c1ccc(Cl)cc1Cl [loreclezole] (10 µM),0.0913,102% (inactive)
S=P(N1CC1)(N1CC1)N1CC1 [thiotepa] (10 µM),0.127,96% (inactive)
N=C(N)NC(=N)Nc1cccc(Cl)c1 [m-chlorophenylbiguanide] (10 µM),-0.0474,108% (inactive)
Cc1cc(-c2ncc(CC(=O)Nc3ccc(-c4cnccn4)cn3)cc2C)ccn1 (10 µM),-0.0828,111% (inactive)
CN[C@@H](C)C(=O)N[C@H]1CCCC[C@H]2CC[C@@H](C(=O)N[C@@H](c3ccccc3)c3cn(CCCCc4ccc(CCCCn5cc([C@@H](NC(=O)[C@@H]6CC[C@@H]7CCCC[C@H](NC(=O)[C@H](C)NC)C(=O)N76)c6ccccc6)nn5)cc4)nn3)N2C1=O (10 µM),0.155,98% (inactive)
